{
  "source": "PubChem BioAssay (EPA / NIEHS)",
  "note": "“And” between values parts separate entries of the source, which are not always exact repeats. Equal entries are not always repeated. Inconclusive results are not listed. More than one record can exist for a structure, and the calls need not agree. The source made the active and inactive calls. How the source made its calls, unless noted: active means hit-call score of the fitted dose curve at least 0.9, where 1 is the maximum; inconclusive means response in the unintended direction; inactive means score below 0.9.",
  "data": [
    {"assay": "ACEA_ER_80hr: ACEA Biosciences xCELLigence Real-Time Cell Analysis on Estrogen Receptor Agonism for Proliferation (AID 2282667)", "settings": "T47D proliferation, impedance (xCELLigence), 80 h", "how_it_was_run": "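Estrogen-driven proliferation is captured as electrode impedance in T47D cells 80 h after compound addition. Test articles ran at 8 concentrations, 1:4 dilutions from 100 uM final, in two replicate plates.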", "values": [
      {"smiles": "CC#C[C@]1(O)CC[C@H]2[C@@H]3CCC4=CC(=O)CCC4=C3[C@@H](c3ccc(N(C)C)cc3)C[C@@]21C", "AC50": "132 nM (active) and 56 nM (active) and 36.7 nM (active)"},
      {"smiles": "CCOC(=O)CC(O)(CC(=O)OCC)C(=O)OCC", "AC50": "750 nM (active)"},
      {"smiles": "CCCCCCCC(=O)O", "outcome": "inactive"},
      {"smiles": "Cc1ccc(S(=O)(=O)O)c(C)c1", "outcome": "inactive"},
      {"smiles": "CC[C@H](c1ccc(O)cc1)[C@@H](CC)c1ccc(O)cc1", "AC50": "6.89 nM (active) and 5.23 nM (active) and 2.6 nM (active)"},
      {"smiles": "O=c1c(-c2ccc(O)cc2)coc2cc(O)ccc12", "AC50": "330 nM (active) and 318 nM (active) and 427 nM (active)"},
      {"smiles": "CCCCC(CC)COC(=O)CCCCC(=O)OCC(CC)CCCC", "note": "(stereo unspecified)", "outcome": "inactive"},
      {"smiles": "CC(C)(C)c1cccc(C(C)(C)C)c1O", "outcome": "inactive"},
      {"smiles": "CCCOc1sc(C(=O)N2CCC(c3cc(CN)ccc3F)CC2)c(C)c1Br", "outcome": "inactive"},
      {"smiles": "NC(=O)N(O)[C@@H]1C=C[C@H](Oc2cccc(Oc3ccc(F)cc3)c2)C1", "outcome": "inactive"},
      {"smiles": "NC(=O)N1C(=O)C(C(=O)c2cc(Cl)cs2)c2cc(F)c(Cl)cc21", "note": "(stereo unspecified)", "outcome": "inactive"},
      {"smiles": "Cc1cc(C)c(O)c(C)c1", "outcome": "inactive"},
      {"smiles": "CCCCCCCCCCCCCC[N+](C)(C)C", "AC50": "128 nM (active) and 101 nM (active)"},
      {"smiles": "Nc1cccc2c(N)cccc12", "outcome": "inactive"},
      {"smiles": "COCC(C)O", "note": "(stereo unspecified)", "outcome": "inactive"},
      {"smiles": "c1ccc2c(c1)ccc1ccccc12", "outcome": "inactive"},
      {"smiles": "CCCCC[C@H](O)CC(=O)CCc1ccc(O)c(OC)c1", "outcome": "inactive"},
      {"smiles": "CC(C)CCCCCCOC(=O)CCCCC(=O)OCCCCCCC(C)C", "outcome": "inactive"},
      {"smiles": "O=C(/C=C/c1ccc(O)cc1)CC(=O)/C=C/c1ccc(O)cc1", "outcome": "inactive"},
      {"smiles": "OCCC(F)(F)C(F)(F)C(F)(F)C(F)(F)C(F)(F)C(F)(F)C(F)(F)C(F)(F)F", "outcome": "inactive"},
      {"smiles": "C#C[C@]1(O)CC[C@H]2[C@@H]3CCC4=CC(=O)CC[C@@H]4[C@H]3CC[C@@]21C", "AC50": "3.95 nM (active) and 5.39 nM (active) and 91.8 nM (active)"},
      {"smiles": "CCc1nn(C2CCCCC2)c2cc(C3(C#N)CCC(C(=O)O)CC3)ccc12", "note": "(stereo unspecified)", "outcome": "inactive"},
      {"smiles": "NCC(F)(F)C(F)(F)C(F)(F)C(F)(F)C(F)(F)C(F)(F)C(F)(F)F", "outcome": "inactive"},
      {"smiles": "OC1CCCCC1", "outcome": "inactive"},
      {"smiles": "CCC(=C(c1ccc(O)cc1)c1ccc(OCCN(C)C)cc1)c1ccccc1", "AC50": "2.29 nM (active)", "outcome": "inactive"},
      {"smiles": "CCc1ccc(CCOc2ccc(CC3SC(=O)NC3=O)cc2)nc1", "note": "(stereo unspecified)", "outcome": "inactive"},
      {"smiles": "CC(C)(C)c1ccc(O)c(C(C)(C)C)c1", "outcome": "inactive"},
      {"smiles": "Oc1cccc(O)c1", "outcome": "inactive"},
      {"smiles": "CN1CCN(c2ccccc2/C=C2\\SCCN(c3ccc(Cl)c(Cl)c3)C2=O)CC1", "outcome": "inactive"},
      {"smiles": "COC(=O)CCCCC(=O)OC", "outcome": "inactive"},
      {"smiles": "COc1cc(CCC(=O)CC(=O)CCc2ccc(O)c(OC)c2)ccc1O", "outcome": "inactive"},
      {"smiles": "COCC(C)OCC(C)O", "note": "(stereo unspecified)", "outcome": "inactive"},
      {"smiles": "CCN(CC)CCNc1ccc(CNC=O)c2sc3ccc(OC)cc3c(=O)c12", "outcome": "inactive"},
      {"smiles": "Cc1oc(-c2ccccc2)nc1CCOc1ccc(C[C@H](Nc2ccccc2C(=O)c2ccccc2)C(=O)O)cc1", "outcome": "inactive"}
    ]},
    {"assay": "APR_HepG2_CellCycleArrest_24hr: Apredica 24-hour HepG2 Assay for Cell Cycle Arrest (AID 2282905; active means hit-call score of the fitted dose curve at least 0.9, where 1 is the maximum; inactive means score below 0.9;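 further: cell cycle arrest scored as ratio of 2N to 4N nuclear DNA content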)", "settings": "imaging, actives raise or lower the signal", "how_it_was_run": "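Step one: dose HepG2 with test compounds, 0.39–200 uM, 0.5% DMSO, 24 hr. Step two: fix, permeabilize, stain nuclei with Hoechst 33342. Step three: image six fields per well at 20x, quantify DNA content, fit bidirectionally relative to DMSO.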", "values": [
      {"smiles": "CC#C[C@]1(O)CC[C@H]2[C@@H]3CCC4=CC(=O)CCC4=C3[C@@H](c3ccc(N(C)C)cc3)C[C@@]21C", "outcome": "inactive"},
      {"smiles": "CCOC(=O)CC(O)(CC(=O)OCC)C(=O)OCC", "outcome": "inactive"},
      {"smiles": "CCCCCCCC(=O)O", "outcome": "inactive"},
      {"smiles": "CC[C@H](c1ccc(O)cc1)[C@@H](CC)c1ccc(O)cc1", "outcome": "inactive"},
      {"smiles": "O=c1c(-c2ccc(O)cc2)coc2cc(O)ccc12", "outcome": "inactive"},
      {"smiles": "CCCCC(CC)COC(=O)CCCCC(=O)OCC(CC)CCCC", "note": "(stereo unspecified)", "outcome": "inactive"},
      {"smiles": "CC(C)(C)c1cccc(C(C)(C)C)c1O", "outcome": "inactive"},
      {"smiles": "CCCOc1sc(C(=O)N2CCC(c3cc(CN)ccc3F)CC2)c(C)c1Br", "AC50": "22.3 µM (active)"},
      {"smiles": "NC(=O)N(O)[C@@H]1C=C[C@H](Oc2cccc(Oc3ccc(F)cc3)c2)C1", "outcome": "inactive"},
      {"smiles": "NC(=O)N1C(=O)C(C(=O)c2cc(Cl)cs2)c2cc(F)c(Cl)cc21", "note": "(stereo unspecified)", "outcome": "inactive"},
      {"smiles": "Cc1cc(C)c(O)c(C)c1", "outcome": "inactive"},
      {"smiles": "Nc1cccc2c(N)cccc12", "outcome": "inactive"},
      {"smiles": "COCC(C)O", "note": "(stereo unspecified)", "outcome": "inactive"},
      {"smiles": "c1ccc2c(c1)ccc1ccccc12", "outcome": "inactive"},
      {"smiles": "CCCCC[C@H](O)CC(=O)CCc1ccc(O)c(OC)c1", "outcome": "inactive"},
      {"smiles": "CC(C)CCCCCCOC(=O)CCCCC(=O)OCCCCCCC(C)C", "outcome": "inactive"},
      {"smiles": "O=C(/C=C/c1ccc(O)cc1)CC(=O)/C=C/c1ccc(O)cc1", "outcome": "inactive"},
      {"smiles": "OCCC(F)(F)C(F)(F)C(F)(F)C(F)(F)C(F)(F)C(F)(F)C(F)(F)C(F)(F)F", "AC50": "17.6 µM (active)"},
      {"smiles": "C#C[C@]1(O)CC[C@H]2[C@@H]3CCC4=CC(=O)CC[C@@H]4[C@H]3CC[C@@]21C", "outcome": "inactive"},
      {"smiles": "CCc1nn(C2CCCCC2)c2cc(C3(C#N)CCC(C(=O)O)CC3)ccc12", "note": "(stereo unspecified)", "outcome": "inactive"},
      {"smiles": "OC1CCCCC1", "outcome": "inactive"},
      {"smiles": "CCC(=C(c1ccc(O)cc1)c1ccc(OCCN(C)C)cc1)c1ccccc1", "outcome": "inactive"},
      {"smiles": "CCc1ccc(CCOc2ccc(CC3SC(=O)NC3=O)cc2)nc1", "note": "(stereo unspecified)", "AC50": "30.6 µM (active)"},
      {"smiles": "CC(C)(C)c1ccc(O)c(C(C)(C)C)c1", "outcome": "inactive"},
      {"smiles": "Oc1cccc(O)c1", "outcome": "inactive"},
      {"smiles": "CN1CCN(c2ccccc2/C=C2\\SCCN(c3ccc(Cl)c(Cl)c3)C2=O)CC1", "outcome": "inactive"},
      {"smiles": "COC(=O)CCCCC(=O)OC", "outcome": "inactive"},
      {"smiles": "COc1cc(CCC(=O)CC(=O)CCc2ccc(O)c(OC)c2)ccc1O", "outcome": "inactive"},
      {"smiles": "COCC(C)OCC(C)O", "note": "(stereo unspecified)", "outcome": "inactive"},
      {"smiles": "CCN(CC)CCNc1ccc(CNC=O)c2sc3ccc(OC)cc3c(=O)c12", "AC50": "5.68 µM (active)"},
      {"smiles": "Cc1oc(-c2ccccc2)nc1CCOc1ccc(C[C@H](Nc2ccccc2C(=O)c2ccccc2)C(=O)O)cc1", "outcome": "inactive"}
    ]}
  ]
}
